Data from PubChem BioAssay AID952 (NMMLSC, 2007).
Hit rate of the full screen: of about 190,000 compounds, about 45 (0.02%) were called active. Rule as the data show it: active = inhibition above about 40%. A selection follows.

Each molecule was assayed against Bcl-2-like protein 2 (Homo sapiens) (UniProt Q92843) (assay: inhibitors of Bim binding to Bcl-W, primary screen, biochemical, multiplexed, bead-based flow cytometry (AID 952;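 also: 0% = bound tracer without compound and 100% = peptide blocker; higher means less fluorescent Bim peptide bound to Bcl-W beads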)). Details: Bim peptide-Bcl-W binding, at 10 µM, stronger effect = higher value.
Chain of Bcl-2-like protein 2 (Homo sapiens) (Q92843 whole entry, looked up): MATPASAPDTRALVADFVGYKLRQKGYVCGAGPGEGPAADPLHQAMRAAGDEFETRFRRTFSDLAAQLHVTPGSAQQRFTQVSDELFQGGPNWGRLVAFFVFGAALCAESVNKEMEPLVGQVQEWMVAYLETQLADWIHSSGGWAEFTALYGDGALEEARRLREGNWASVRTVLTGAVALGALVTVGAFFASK

inhibition, inactive:
CNC(=O)/C(C#N)=C/c1c(F)cccc1Cl -2%
CCn1ncc(CNC(=O)C2(C)CC2(Br)Br)c1C (stereo unspecified) -4%
Cc1ccc(N(C(=O)C(F)(F)F)C(C(=O)NC2CCCCC2)c2ccncc2)cc1C (stereo unspecified) -1%
N#Cc1cccc(Nc2c3c(nc4ccccc24)CCCC3)c1 4%
COc1ccc(Cl)cc1NC(=O)CN(C)Cc1ccc(OC)c(OC)c1 -4%
NC(=O)CC[C@@H]1NC(=O)[C@H](CO)NC(=O)c2cc([N+](=O)[O-])cc(I)c2NCC[C@@H](C(N)=O)NC1=O 0%
O=C(/C=C/c1ccc(N2CCOCC2)cc1)c1ccccc1 -4%
CCCC(C)C(=O)OCC(=O)Nc1c(Br)cc(C)cc1Br (stereo unspecified) 0%
O=S(=O)(c1ccc(F)cc1)N1CCN(C(=S)NC2CCCC2)CC1 0%
COc1cc2c(cc1NC(=O)COC(=O)/C=C/c1ccccc1)oc1ccccc12 -7%
Cc1ccc(N(C(=O)c2sc(C)nc2C)C(C(=O)NC(C)(C)C)c2ccncc2)cc1 (stereo unspecified) -1%
COc1ccc(C(=O)CSc2nnc(NC(=O)C3CC(=O)N(c4cccc(OC)c4)C3)s2)cc1 (stereo unspecified) -2%
O=C(Nn1c(-c2ccc(Cl)cc2)nc2ccccc2c1=O)c1cccnc1Cl 10%
Cc1cc(OCCCN2CCN(Cc3ccccc3)CC2)ccc1[N+](=O)[O-] 0%
COc1ccc(Nc2ncc(F)c(N3CCOCC3)n2)cc1 -1%
CCCCCOc1ccc(/C=C/C(=O)NCCc2nc3ccccc3[nH]2)cc1OC -7%
CCCC/C(C)=N/NC(=O)NC1CCCCC1 -3%
COc1ccnc(Oc2ccccc2)c1-c1ncn[nH]1 -1%
N=c1n(CCc2ccccc2)c2ccccc2n1Cc1ccccc1F -6%
COc1ccccc1NC(=S)N1CCN(C(c2ccccc2)c2ccccc2)CC1 1%
O=C(c1ccncc1)N1CCN(c2ccc3ccccc3n2)CC1 0%
Cc1ccc(C(=O)Oc2coc(CSc3nnc(NC(=O)c4cccs4)s3)cc2=O)cc1C -6%
COc1ccc(NC(=O)C(=O)NCC(=O)Nc2cccc(C(F)(F)F)c2)cc1 1%
CCN(CC)C(=O)CS(=O)CC(=O)Nc1cc(OCCOC)c(Cl)cc1Cl (stereo unspecified) -1%
Brc1cc(/C=N/n2cnnc2)oc1Br -2%
CCc1ccc(CN(C)C(=O)CCc2nnc(-c3ccc(-c4ccccc4)cc3)o2)nc1 1%
CC(C)N(Cc1ccccc1)C(=O)COC(=O)c1cnccn1 -1%
COCC(C)n1c(C)cc(C(=O)CSc2cc(C)c3ccccc3n2)c1C (stereo unspecified) -6%
O=C(c1cccs1)n1nc(NCc2ccccc2)nc1NCc1ccccc1 0%
Cc1ccc(NCc2n[nH]c(=S)n2-c2ccccc2)cc1Cl 0%
Cc1cc2nc(C(F)(F)F)cc(-c3cccs3)n2n1 0%
O=C1Oc2ccccc2C(=O)/C1=C/c1ccccc1O 0%
Cc1ccc(/C=C/C(=O)Nc2cc(S(=O)(=O)N3CCCCCC3)ccc2OCC(F)(F)F)o1 -2%
Cc1ccc(C2CC(c3cccc(NS(C)(=O)=O)c3)=NN2S(C)(=O)=O)cc1 (stereo unspecified) -1%
COCCn1c(=O)[nH]c(=O)c2cc(C(=O)c3cc(OC)ccc3O)cnc21 -3%
CC1(C)CC(=O)C=C(N2CCOCC2)C1 -2%
Cc1cc(OCCCC(=O)NCCN2C(=O)S/C(=C\c3cccnc3)C2=O)ccc1Cl -3%
O=C(N/N=C/c1ccc(OCc2ccccc2)cc1)c1ccc(O)cc1 0%
CC(C)C(O)C1CCN(Cc2nc(Cc3ccccc3Cl)no2)CC1 (stereo unspecified) 1%
CSc1ccc(/C=C/C(=O)NC23CC4CC(CC(C4)C2)C3)cc1 -2%
CN1CCN(/N=C/c2ccc(-c3ccc([N+](=O)[O-])cc3)o2)CC1 3%
Cc1ccnc(NC(=O)CCCOc2ccccc2)c1 -1%
Cc1ccc(CCCOC(=O)C[N+]2(C)CCCC2)cc1 3%
COc1ccc(-c2csc3ncnc(Oc4ccc5c(C)cc(=O)oc5c4)c23)cc1 -9%
CCn1c(SCc2ccccc2)nc2c(c1=O)SCC2 -2%
CCOC(=O)C1=C(CN2CCCCCC2)NC(=O)NC1c1cccc([N+](=O)[O-])c1 (stereo unspecified) -2%
FC(F)Oc1ccccc1NC(=S)Nc1cccc(Cl)c1Cl -3%
CCC(C)NC(=O)c1ccc(N2CCC3(CC2)OCCO3)c([N+](=O)[O-])c1 (stereo unspecified) -1%
C=C(C)C1CC=C(C)/C(=N\NC(=O)CNc2ccccc2OC)C1 (stereo unspecified) 0%
NCCCC[C@@H]1NC(=O)[C@H](CCC(=O)O)NC(=O)c2cc([N+](=O)[O-])cc(I)c2NCC[C@@H](C(N)=O)NC1=O 2%
Cc1nnc(SCC(=O)N2CCOCC2)[nH]c1=O -4%
OCCC1CN(Cc2ccc(Oc3ncccn3)cc2)CCN1CCc1ccccc1 (stereo unspecified) -3%
Cc1[nH]c2ccccc2c1/C=N\NC(=O)Cn1nnc(-c2ccccc2)n1 -6%
CCOC(=O)C1=NOC(Cn2cc(C(C)=O)c(=O)[nH]c2=O)C1 (stereo unspecified) -3%
CN(C)c1ccc(Nc2c3c4c(cccc4n(C)c2=O)C(=O)c2ccccc2-3)cc1 14%
C1CC1Cc1noc(CN2CCN(CC3CC3)CC2)n1 -3%
COC(=O)c1nn(-c2cccc(Cl)c2)ccc1=O 1%
O=C(CC1C(=O)NCCN1CC(c1ccccc1)c1ccccc1)NCCc1cn[nH]c1 (stereo unspecified) -4%
O=C(CCN1C(=O)c2ccccc2C1=O)NCCCn1ccnc1 0%
Cc1cc(C)c2c(n1)sc1c(=O)n(-c3ccccc3)c(=O)[nH]c12 -3%
Cc1ccccc1NS(=O)(=O)CCCCC(Cl)(Cl)Cl 0%
COc1ccc(NS(=O)(=O)c2ccc(NC(=O)c3ccc(N(C)S(C)(=O)=O)cc3)cc2)cc1 -8%
CCc1ccc(-n2c(SCc3cc(=O)n4cc(Br)ccc4n3)nc3[nH]ncc3c2=O)cc1 -4%
COCCNC(=O)C(c1ccc(O)cc1)N(C(=O)CCC(=O)Nc1nccs1)c1ccc(C)cc1 (stereo unspecified) -3%
O=C(CN1CCN(S(=O)(=O)c2ccc(Br)cc2)CC1)Nc1ccccc1C(=O)c1ccccc1 -9%
O=C(NCC1COc2ccccc2O1)C1(c2ccccc2)CCCC1 (stereo unspecified) -1%
OCCCC1CCCCN1Cc1nc(Cc2ccccc2Cl)no1 (stereo unspecified) 4%
CCOC(=O)/C(=N\Nc1cc(Cl)ccc1Cl)N1CCN(C)CC1 -5%
COC(=O)c1c(NC(=O)CN(c2ccc(C)c(C)c2)S(C)(=O)=O)sc2c1CCCC2 -6%
Cc1ccc(S(=O)(=O)N2CCCC2C(=O)OCc2nc3sc(C)c(C)c3c(=O)[nH]2)cc1 (stereo unspecified) -3%
CN(C)c1nc(N)nc(Cn2nnc(-c3ccc(C(F)(F)F)cc3)n2)n1 -5%
CC(=O)N/N=C/c1cc2c(cc1[N+](=O)[O-])OCO2 -2%
O=C(CN1CCN(C(=S)NC2CCCC2)CC1)Nc1ccc(Oc2ccccc2)cc1 -12%
Cc1ccc2nsnc2c1NC(=O)c1ccccc1[N+](=O)[O-] 0%
CC(C)N1CCC(N2CCN(Cc3cccnc3)CC2CCO)CC1 (stereo unspecified) -4%
CCN(CCCNC(=O)CCn1c(=O)[nH]c2ccsc2c1=O)c1ccccc1 1%
O=C(COC(=O)c1ccccc1C(=O)N1CCN(c2ccccc2)CC1)NCc1ccccc1 -3%
O=C(CCCO)N/N=C/c1cc(Br)ccc1O -3%
CC(C)(C)CN1CCNC(=O)C1CC(=O)NC1Cc2ccccc2C1 (stereo unspecified) 1%
COc1ccc(C(=O)N2CCC(C(=O)Nc3ccc(C)cc3)CC2)cc1 -1%
N#Cc1ccc(-c2nc3cc(C#N)c(C#N)cc3nc2-c2ccccc2)cc1C#N 0%
COc1ccc(NC(=S)SC)cc1OC -2%
O=C(N/N=C/c1ccc([N+](=O)[O-])o1)c1cccc(S(=O)(=O)N2CCOCC2)c1 0%
C=CCOC(=O)C1=C[C@@H](c2ccccc2)C[C@@H](OCc2ccc(CO)cc2)O1 0%
CCC(C)(C)NC(=O)CN(C(=O)CCC(=O)Nc1cc(C)ccn1)c1ccc2c(c1)OCCO2 1%
Cn1c(=NC(=O)c2ccc3c(c2)OCCO3)sc2cc(S(C)(=O)=O)ccc21 -1%
Cn1nc(-c2ccccc2)c(CO)c1Sc1ccccc1 -2%
Cc1cc(C)c(S(=O)(=O)N2CCOCC2)cc1C 0%
Cc1cccc(C(=O)N2CCc3c([nH]c4ccccc34)C2CC(C)C)n1 (stereo unspecified) 3%
CN(C)S(=O)(=O)c1ccc2oc(SCC(=O)Nc3ccccc3F)nc2c1 0%
O=C(NNC(=O)c1ccccc1[N+](=O)[O-])Nc1ccccc1C(F)(F)F 0%
Cc1cc(C(=O)NNC(=S)Nc2ccccc2C)cs1 0%
COC(=O)c1ccccc1NC(=O)C1CC(=O)N(c2ccc(OC)cc2)C1 (stereo unspecified) 0%
Cc1noc(C)c1S(=O)(=O)N(C)Cc1ccccc1 -1%
CNCC(O)CN1CCN(c2ccccc2OC)CC1 (stereo unspecified) -1%
Cc1ccc(CCCOC(=O)C[N+]2(C)CCCCC2)cc1 0%
